Screen size: about 3,200 compounds; about 300 (9.4%) showed activity. This excerpt belongs to a sample that is enriched for actives.
Test system: A673/TR/shEF
Experiment: cell viability (LOESS-normalised, relative to median of negative controls) (log2 ratio); higher = more viable cells (less compound effect), active = hit call of the paper (over 3 MAD below the median)
Details: treatment time: 72 h
Method in brief: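 A673/TR/shEF Ewing sarcoma cells (1,500 per well, 384-well plates) were grown with or without doxycycline to induce EWS-FLI1 shRNA knockdown, starting 24 h before compounds. Library compounds at two or more concentrations, with DMSO controls, were added for three days. Cell viability was read by CellTiter-Glo luminescence on an Envision reader, then LOESS-corrected per plate, divided by the median of negative controls and log2-transformed. Hits were wells at least three median absolute deviations from the median of all screened wells.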

[1] = 0.103 µM, library screen: screen3, EWS-FLI1 expression: high (no doxycycline)
[2] = 0.103 µM, library screen: screen3, EWS-FLI1 expression: low (doxycycline-induced shRNA knockdown)
[3] = 0.308 µM, library screen: screen3, EWS-FLI1 expression: high (no doxycycline)
[4] = 0.308 µM, library screen: screen3, EWS-FLI1 expression: low (doxycycline-induced shRNA knockdown)
[5] = 0.926 µM, library screen: screen3, EWS-FLI1 expression: high (no doxycycline)
[6] = 0.926 µM, library screen: screen3, EWS-FLI1 expression: low (doxycycline-induced shRNA knockdown)
[7] = 2.8 µM, library screen: screen3, EWS-FLI1 expression: high (no doxycycline)
[8] = 2.8 µM, library screen: screen3, EWS-FLI1 expression: low (doxycycline-induced shRNA knockdown)
[9] = 8.3 µM, library screen: screen3, EWS-FLI1 expression: high (no doxycycline)
[10] = 8.3 µM, library screen: screen3, EWS-FLI1 expression: low (doxycycline-induced shRNA knockdown)
[11] = 25 µM, library screen: screen3, EWS-FLI1 expression: high (no doxycycline)
[12] = 25 µM, library screen: screen3, EWS-FLI1 expression: low (doxycycline-induced shRNA knockdown)
[13] = 0.25 µM, library screen: screen1, EWS-FLI1 expression: high (no doxycycline)
[14] = 0.25 µM, library screen: screen1, EWS-FLI1 expression: low (doxycycline-induced shRNA knockdown)
[15] = 2.5 µM, library screen: screen1, EWS-FLI1 expression: high (no doxycycline)
[16] = 2.5 µM, library screen: screen1, EWS-FLI1 expression: low (doxycycline-induced shRNA knockdown)
[17] = 0.25 µM, library screen: screen2, EWS-FLI1 expression: high (no doxycycline)
[18] = 0.25 µM, library screen: screen2, EWS-FLI1 expression: low (doxycycline-induced shRNA knockdown)
[19] = 2.5 µM, library screen: screen2, EWS-FLI1 expression: high (no doxycycline)
[20] = 2.5 µM, library screen: screen2, EWS-FLI1 expression: low (doxycycline-induced shRNA knockdown)

Measured: cell viability (log2)

C[C@]12CC[C@H]3[C@@H](CCC4=CC(=O)CC[C@@]43C)[C@@H]1CC[C@@H]2OC(=O)CCC1CCCC1
inactive: [1] -0.000785 | [2] 0.011 | [3] 0.0351 | [4] 0.0268 | [5] 0.0442 | [6] 0.0219 | [7] 0.0558 | [8] 0.00975 | [9] 0.0577 | [10] 0.0516 | [11] 0.0518 | [12] 0.0747

CC(N)Cc1ccc(O)cc1 (configuration not stated)
inactive: [13] 0.0594 | [14] 0.0957 | [15] 0.092 | [16] 0.0198

COC[C@H]1OC(=O)c2coc3c2[C@@]1(C)C1=C(C3=O)[C@@H]2CCC(=O)[C@@]2(C)C[C@H]1OC(C)=O
active: [15] -0.356 | 25 µM, library screen: screen1, EWS-FLI1 expression: high (no doxycycline) -0.711 | 25 µM, library screen: screen1, EWS-FLI1 expression: low (doxycycline-induced shRNA knockdown) -0.309
inactive: 0.025 µM, library screen: screen1, EWS-FLI1 expression: high (no doxycycline) 0.254 | 0.025 µM, library screen: screen1, EWS-FLI1 expression: low (doxycycline-induced shRNA knockdown) 0.0235 | [13] 0.137 | [14] -0.0412 | [17] 0.179 | [18] 0.0105 | [16] -0.0837 | [19] -0.0237 | [20] 0.0148

CCCN1CCC[C@@H](c2cccc(C#N)c2)C1
inactive: [17] 0.21 | [18] 0.0529 | [19] 0.222 | [20] 0.141

CC1(C)C2C[C@@H](O)[C@]3(C)C(CC[C@@]4(C)[C@H](c5ccoc5)CC5OC543)[C@@]2(C)[C@@H](O)C[C@H]1O (some centres not stated)
inactive: [13] 0.0938 | [14] 0.113 | [15] 0.107 | [16] 0.116

CCCN(CCC)c1c([N+](=O)[O-])cc(C(F)(F)F)cc1[N+](=O)[O-]
inactive: [13] -0.0384 | [14] 0.0507 | [15] 0.104 | [16] 0.107

CCOC(=O)NC1=C(N2CC2)C(=O)C(NC(=O)OCC)=C(N2CC2)C1=O
active: 25 µM, library screen: screen2, EWS-FLI1 expression: high (no doxycycline) -3.5 | 25 µM, library screen: screen2, EWS-FLI1 expression: low (doxycycline-induced shRNA knockdown) -0.288
inactive: 0.025 µM, library screen: screen2, EWS-FLI1 expression: high (no doxycycline) -0.0137 | 0.025 µM, library screen: screen2, EWS-FLI1 expression: low (doxycycline-induced shRNA knockdown) -0.0126 | [13] 0.102 | [14] 0.0213 | [17] 0.153 | [18] -0.00616 | [15] 0.0672 | [16] 0.107 | [19] -0.0475 | [20] 0.0995

CCC(C)[C@H]1O[C@]2(C=C[C@@H]1C)C[C@@H]1C[C@@H](C/C=C(\C)[C@@H](O[C@H]3C[C@H](OC)[C@@H](O[C@H]4C[C@H](OC)[C@@H](O)[C@H](C)O4)[C@H](C)O3)[C@@H](C)/C=C/C=C3\CO[C@@H]4[C@H](O)C(C)=C[C@@H](C(=O)O1)[C@]34O)O2.CO[C@H]1C[C@H](O[C@H]2[C@H](C)O[C@@H](O[C@@H]3/C(C)=C/C[C@@H]4C[C@@H](C[C@]5(C=C[C@H](C)[C@@H](C(C)C)O5)O4)OC(=O)[C@@H]4C=C(C)[C@@H](O)[C@H]5OC/C(=C\C=C\[C@@H]3C)[C@]54O)C[C@@H]2OC)O[C@@H](C)[C@@H]1O (some centres not stated)
inactive: [13] 0.0422 | [14] 0.0818 | [15] 0.0639 | [16] 0.0892

Cn1cc(C2=C(c3cn(C4CCN(Cc5ccccn5)CC4)c4ccccc34)C(=O)NC2=O)c2ccccc21
inactive: [1] -0.105 | [2] -0.0101 | [3] -0.0168 | [4] 0.054 | [5] -0.0718 | [6] 0.0485 | [7] -0.024 | [8] -0.0681 | [9] 0.0419 | [10] 0.0589 | [11] -0.03 | [12] 0.0493

C=CCN1CCC23c4c5ccc(O)c4O[C@@H]2/C(=N/NC(=O)c2ccccc2)CCC3(O)[C@H]1C5 (some centres not stated)
inactive: [17] 0.0804 | [18] 0.0684 | [19] 0.0878 | [20] 0.0887

C[C@H]1CCC/C=C/[C@@H]2C[C@H](O)C[C@H]2[C@H](O)/C=C/C(=O)O1
active: [17] -0.127 | [18] -0.561 | [19] -3.76 | [20] -3.56

CN1[C@@H]2CC[C@H]1CC(OC(=O)C(CO)c1ccccc1)C2 (some centres not stated)
inactive: [1] -0.0138 | [2] 0.0399 | [13] 0.0603 | [14] 0.0968 | [3] -0.021 | [4] -0.00749 | [5] -0.0329 | [6] 0.092 | [15] 0.15 | [16] 0.157 | [7] -0.023 | [8] -0.00135 | [9] -0.0414 | [10] -0.0331 | [11] -0.025 | [12] 0.0734

From the supplement of paper PMC6089552
